# According to PubChem BioAssay (EPA / NIEHS):
# Records with an inconclusive call do not appear. Active and inactive are the calls of the source. The calls were made as follows: active = hit-call score of the fitted dose curve at least 0.9, where 1 is the maximum; inconclusive = response in the unintended direction; inactive = score below 0.9.
# Assays:
# [1] = target: sheep Cyclooxygenase-1 (Cox1), PTGS1 (gene 443551) (UniProt P05979); assay: NVS_ENZ_oCOX1: NovaScreen (NVS) Enzymatic Assay for sheep Cyclooxygenase-1 (Cox1) (AID 2283239);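 also: actives reduce cyclooxygenase activity so potencies are for inhibitors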
# sheep Cyclooxygenase-1 (Cox1), PTGS1 (gene 443551), sequence (P05979 whole entry, looked up): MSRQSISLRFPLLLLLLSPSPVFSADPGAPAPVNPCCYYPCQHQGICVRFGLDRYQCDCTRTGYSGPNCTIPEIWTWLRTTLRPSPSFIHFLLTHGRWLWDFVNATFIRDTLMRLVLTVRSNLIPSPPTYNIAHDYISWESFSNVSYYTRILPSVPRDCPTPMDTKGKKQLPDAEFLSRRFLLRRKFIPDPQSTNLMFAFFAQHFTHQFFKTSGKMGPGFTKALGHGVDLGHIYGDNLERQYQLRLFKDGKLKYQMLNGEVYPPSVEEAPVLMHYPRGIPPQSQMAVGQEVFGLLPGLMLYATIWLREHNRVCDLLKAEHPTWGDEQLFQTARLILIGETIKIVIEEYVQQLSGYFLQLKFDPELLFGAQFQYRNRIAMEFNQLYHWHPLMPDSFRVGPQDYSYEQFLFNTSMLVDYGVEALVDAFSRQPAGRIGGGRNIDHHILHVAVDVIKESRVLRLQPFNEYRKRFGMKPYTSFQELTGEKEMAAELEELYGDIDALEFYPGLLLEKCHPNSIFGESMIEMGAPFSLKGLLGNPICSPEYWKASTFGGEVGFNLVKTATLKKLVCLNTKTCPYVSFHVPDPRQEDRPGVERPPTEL
# Outline: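 Absorbance read-out of cyclooxygenase activity in a cell-free preparation from sheep seminal vesicles, taken 0.66 hour after dosing. Initial testing was in duplicate at 25 uM, and confirmatory testing was run in concentration series.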
# [2] = test system: rat Monoamine Oxidase, MAO-A, Central (MAOAC), gene 29253; assay: NVS_ENZ_rMAOAC: NovaScreen (NVS) Enzymatic Assay for rat Monoamine Oxidase, MAO-A, Central (MAOAC) (AID 2283243);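 also: potency refers to inhibition seen as signal drop below DMSO baseline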
# Outline: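 Lysate-based radiometric enzyme assay using rat brain tissue; 1.5 h treatment; 25 uM single-point duplicate screen, concentration-response follow-up; loss of signal versus DMSO.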
# [3] = test system: guinea pig Leukotriene B4 Receptor (LTB4), gene 100379538; assay: NVS_GPCR_gLTB4: NovaScreen (NVS) G Protein-Coupled Receptor Assay for guinea pig Leukotriene B4 Receptor (LTB4) (AID 2283247)
# Outline: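 Membranes from guinea pig spleen incubated 2 h with radioligand and compound; bound counts measured by filtration and scintillation. Screened first at 25 uM in duplicate, then actives titrated to a 50 uM top concentration relative to DMSO.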
# [4] = target: human Serotonin, 5-Hydroxytryptamine Receptor 7 (5HT7), HTR7 (gene 3363) (UniProt P34969); assay: NVS_GPCR_h5HT7: NovaScreen (NVS) G Protein-Coupled Receptor Assay for human Serotonin, 5-Hydroxytryptamine Receptor 7 (5HT7) (AID 2283255);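 also: hits reduce specific radioligand binding relative to DMSO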
# human Serotonin, 5-Hydroxytryptamine Receptor 7 (5HT7), HTR7 (gene 3363), sequence (P34969 whole entry, looked up): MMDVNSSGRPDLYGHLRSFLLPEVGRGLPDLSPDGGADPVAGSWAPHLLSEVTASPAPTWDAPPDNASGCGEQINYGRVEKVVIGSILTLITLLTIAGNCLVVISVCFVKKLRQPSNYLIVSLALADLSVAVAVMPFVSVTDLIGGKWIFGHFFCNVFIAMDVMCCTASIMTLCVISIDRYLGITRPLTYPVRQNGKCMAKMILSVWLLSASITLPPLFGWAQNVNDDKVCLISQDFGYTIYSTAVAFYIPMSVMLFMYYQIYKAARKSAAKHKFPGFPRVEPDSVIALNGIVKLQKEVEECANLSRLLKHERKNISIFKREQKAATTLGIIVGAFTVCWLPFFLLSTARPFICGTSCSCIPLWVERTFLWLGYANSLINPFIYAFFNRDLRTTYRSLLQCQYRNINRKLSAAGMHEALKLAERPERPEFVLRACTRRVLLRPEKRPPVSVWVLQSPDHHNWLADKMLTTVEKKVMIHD
# Outline: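 Filter-bound radioactivity counted after 1 h, with loss of specific radioligand binding fitted against DMSO. Membrane protein came from CHO cells expressing human 5HT7. Chemicals were tested first at 25 uM in duplicate, then in concentration series if active.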
# [5] = target: human Adenosine A2a Receptor (AdoRA2a), ADORA2A (gene 135) (UniProt P29274); assay: NVS_GPCR_hAdoRA2a: NovaScreen (NVS) G Protein-Coupled Receptor Assay for human Adenosine A2a Receptor (AdoRA2a) (AID 2283256)
# human Adenosine A2a Receptor (AdoRA2a), ADORA2A (gene 135), sequence (P29274 whole entry, looked up): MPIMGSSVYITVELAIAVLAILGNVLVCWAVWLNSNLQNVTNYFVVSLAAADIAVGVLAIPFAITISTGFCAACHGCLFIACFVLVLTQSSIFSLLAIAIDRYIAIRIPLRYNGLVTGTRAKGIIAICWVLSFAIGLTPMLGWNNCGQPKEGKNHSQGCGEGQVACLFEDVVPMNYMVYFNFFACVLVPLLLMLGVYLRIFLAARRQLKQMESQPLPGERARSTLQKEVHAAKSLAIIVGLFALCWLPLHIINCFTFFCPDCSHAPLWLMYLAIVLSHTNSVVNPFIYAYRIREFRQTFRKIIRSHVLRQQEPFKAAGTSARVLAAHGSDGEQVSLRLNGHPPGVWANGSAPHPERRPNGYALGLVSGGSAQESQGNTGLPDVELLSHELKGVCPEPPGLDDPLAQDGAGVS
# Outline: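 HEK293-derived receptor preparation, radioligand displacement, 1.5 h, filtration + scintillation read. Loss of bound signal scored vs DMSO. Single-point 25 uM in duplicate first, then concentration-response for actives.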
# [6] = target: bovine Dopamine Receptor (DR), Non-selective Binding, DRD1 (gene 281125) (UniProt Q95136); assay: NVS_GPCR_bDR_NonSelective: NovaScreen (NVS) G Protein-Coupled Receptor Assay for bovine Dopamine Receptor (DR), Non-selective Binding (AID 2283241)
# bovine Dopamine Receptor (DR), Non-selective Binding, DRD1 (gene 281125), sequence (Q95136 whole entry, looked up): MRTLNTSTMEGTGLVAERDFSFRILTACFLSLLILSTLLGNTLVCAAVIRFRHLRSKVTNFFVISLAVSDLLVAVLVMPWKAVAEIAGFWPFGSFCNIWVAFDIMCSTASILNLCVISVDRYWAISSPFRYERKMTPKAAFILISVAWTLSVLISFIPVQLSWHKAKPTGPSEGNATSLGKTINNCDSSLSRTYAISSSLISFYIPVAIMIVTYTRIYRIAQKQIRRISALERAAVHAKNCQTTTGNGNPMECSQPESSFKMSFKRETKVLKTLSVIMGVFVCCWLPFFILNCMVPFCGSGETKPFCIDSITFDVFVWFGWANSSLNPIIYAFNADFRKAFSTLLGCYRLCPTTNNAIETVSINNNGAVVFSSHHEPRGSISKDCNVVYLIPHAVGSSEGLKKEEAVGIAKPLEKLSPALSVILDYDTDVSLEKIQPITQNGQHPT
# Outline: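 Filter-based radioligand binding with bovine striatal membrane, incubated 1 h; DMSO as negative baseline. Initial duplicate single-point test at 25 uM preceded concentration series for actives.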
# [7] = target: rat Monoamine Oxidase, MAO-B, Peripheral (MAOBP), Maob (gene 25750) (UniProt P19643); assay: NVS_ENZ_rMAOBP: NovaScreen (NVS) Enzymatic Assay for rat Monoamine Oxidase, MAO-B, Peripheral (MAOBP) (AID 2283242)
# rat Monoamine Oxidase, MAO-B, Peripheral (MAOBP), Maob (gene 25750), sequence (P19643 whole entry, looked up): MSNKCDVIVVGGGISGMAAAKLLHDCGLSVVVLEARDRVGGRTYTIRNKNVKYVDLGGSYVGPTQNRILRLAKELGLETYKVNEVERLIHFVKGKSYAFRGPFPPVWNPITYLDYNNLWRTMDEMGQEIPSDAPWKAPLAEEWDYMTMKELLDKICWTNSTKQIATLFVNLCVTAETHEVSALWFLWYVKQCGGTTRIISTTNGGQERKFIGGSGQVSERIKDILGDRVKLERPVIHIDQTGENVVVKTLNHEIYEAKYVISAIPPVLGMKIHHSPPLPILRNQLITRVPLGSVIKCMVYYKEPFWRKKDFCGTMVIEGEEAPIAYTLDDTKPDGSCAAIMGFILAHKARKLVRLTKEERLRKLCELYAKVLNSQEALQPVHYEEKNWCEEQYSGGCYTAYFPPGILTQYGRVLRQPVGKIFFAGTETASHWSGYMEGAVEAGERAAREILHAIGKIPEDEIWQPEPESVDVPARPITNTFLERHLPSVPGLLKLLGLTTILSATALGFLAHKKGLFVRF
# [8] = target: human Serotonin, 5-Hydroxytryptamine Receptor 2A (5HT2A), HTR2A (gene 3356) (UniProt P28223); assay: NVS_GPCR_h5HT2A: NovaScreen (NVS) G Protein-Coupled Receptor Assay for human Serotonin, 5-Hydroxytryptamine Receptor 2A (5HT2A) (AID 2283249)
# human Serotonin, 5-Hydroxytryptamine Receptor 2A (5HT2A), HTR2A (gene 3356), sequence (P28223 whole entry, looked up): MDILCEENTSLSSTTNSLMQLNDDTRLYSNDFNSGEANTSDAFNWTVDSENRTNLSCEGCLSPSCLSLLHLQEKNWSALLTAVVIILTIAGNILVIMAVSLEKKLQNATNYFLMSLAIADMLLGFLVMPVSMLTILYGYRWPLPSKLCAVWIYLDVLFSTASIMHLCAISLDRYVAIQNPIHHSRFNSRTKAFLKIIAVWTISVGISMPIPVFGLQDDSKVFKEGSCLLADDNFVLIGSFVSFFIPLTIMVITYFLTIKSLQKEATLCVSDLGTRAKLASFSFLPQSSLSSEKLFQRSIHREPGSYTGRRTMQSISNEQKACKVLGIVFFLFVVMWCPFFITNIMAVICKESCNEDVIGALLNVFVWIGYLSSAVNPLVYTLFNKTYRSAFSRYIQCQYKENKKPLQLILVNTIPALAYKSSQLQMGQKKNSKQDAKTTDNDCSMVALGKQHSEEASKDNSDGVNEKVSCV
# Outline: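 Radioligand displacement on human cortex tissue extract, counted by filtration and scintillation 1.5 h post-dosing. Initial single-concentration screen at 25 uM in duplicate, concentration series in follow-up; DMSO as baseline.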
# [9] = test system: guinea pig Muscarinic, Peripheral (Mperiperal) Receptor, Non-selective Binding, gene 100379235; assay: NVS_GPCR_gMPeripheral_NonSelective: NovaScreen (NVS) G Protein-Coupled Receptor Assay for guinea pig Muscarinic, Peripheral (Mperiperal) Receptor, Non-selective Binding (AID 2283250)
# Outline: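 Screened in duplicate at 25 uM, hits retested in concentration series to 50 uM max, using bladder membrane radioligand displacement from guinea pig. Filtration and scintillation counting 1 h post-dose, fitted relative to DMSO.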
# [10] = target: human Serotonin, 5-Hydroxytryptamine Receptor 5A (5HT5A), HTR5A (gene 3361) (UniProt P47898); assay: NVS_GPCR_h5HT5A: NovaScreen (NVS) G Protein-Coupled Receptor Assay for human Serotonin, 5-Hydroxytryptamine Receptor 5A (5HT5A) (AID 2283251)
# human Serotonin, 5-Hydroxytryptamine Receptor 5A (5HT5A), HTR5A (gene 3361), sequence (P47898 whole entry, looked up): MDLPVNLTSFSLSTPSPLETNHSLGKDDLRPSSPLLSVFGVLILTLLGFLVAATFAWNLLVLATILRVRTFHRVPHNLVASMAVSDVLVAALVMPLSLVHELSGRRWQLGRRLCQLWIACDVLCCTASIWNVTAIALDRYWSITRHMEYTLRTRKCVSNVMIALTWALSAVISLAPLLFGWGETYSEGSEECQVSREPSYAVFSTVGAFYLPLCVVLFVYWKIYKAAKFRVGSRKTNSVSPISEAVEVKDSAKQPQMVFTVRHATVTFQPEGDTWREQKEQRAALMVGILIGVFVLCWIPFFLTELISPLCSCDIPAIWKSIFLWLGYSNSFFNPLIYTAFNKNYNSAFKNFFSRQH
# Outline: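 Membranes from HEK293 cells, radioligand binding read by filtration and scintillation after 1 h. Single-concentration duplicate testing at 25 uM, then concentration-response for actives; positive-direction fitting relative to DMSO.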
# [11] = target: human Adrenergic, Alpha 2A Receptor (Adra2A), ADRA2A (gene 150) (UniProt P08913); assay: NVS_GPCR_hAdra2A: NovaScreen (NVS) G Protein-Coupled Receptor Assay for human Adrenergic, Alpha 2A Receptor (Adra2A) (AID 2283257)
# human Adrenergic, Alpha 2A Receptor (Adra2A), ADRA2A (gene 150), sequence (P08913 whole entry, looked up): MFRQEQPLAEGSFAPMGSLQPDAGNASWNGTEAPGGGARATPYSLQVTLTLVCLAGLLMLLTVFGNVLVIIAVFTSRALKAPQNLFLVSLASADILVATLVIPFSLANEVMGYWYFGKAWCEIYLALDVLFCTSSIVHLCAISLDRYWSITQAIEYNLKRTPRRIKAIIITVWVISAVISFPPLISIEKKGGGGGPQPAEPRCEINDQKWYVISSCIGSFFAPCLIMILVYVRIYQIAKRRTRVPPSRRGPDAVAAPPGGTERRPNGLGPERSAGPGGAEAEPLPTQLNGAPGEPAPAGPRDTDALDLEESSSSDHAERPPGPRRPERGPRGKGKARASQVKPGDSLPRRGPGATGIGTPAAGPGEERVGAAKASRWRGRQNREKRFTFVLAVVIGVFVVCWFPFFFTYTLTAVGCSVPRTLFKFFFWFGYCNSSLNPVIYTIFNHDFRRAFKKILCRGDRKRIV
# Outline: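 Displacement of a specific radioligand from HT29 membrane protein was counted by filter scintillation after 1 h. Compounds were screened in duplicate at 25 uM, and actives were retested in concentration series. Fitting was positive-direction against DMSO.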
# [12] = target: human Adenosine A1 Receptor (AdoRA1), ADORA1 (gene 134) (UniProt P30542); assay: NVS_GPCR_hAdoRA1: NovaScreen (NVS) G Protein-Coupled Receptor Assay for human Adenosine A1 Receptor (AdoRA1) (AID 2283254)
# Outline: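 Each chemical is first tested twice at 25 uM, actives later in dilution series, against a radioligand bound to human cortex membranes; after 1 h, filter-retained counts are compared with DMSO controls, lower signal indicating displacement.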
# [13] = test system: bovine Angiotensin II Receptor Type 2 (AT2), gene 407157; assay: NVS_GPCR_bAT2: NovaScreen (NVS) G Protein-Coupled Receptor Assay for bovine Angiotensin II Receptor Type 2 (AT2) (AID 2283240)
# Outline: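 Radioligand displacement on bovine cerebellar membranes, 1 hour incubation, filter-based scintillation counting; loss of signal vs DMSO. Duplicate single-point screen at 25 uM, then concentration-response to 50 uM maximum.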
# [14] = target: human Adrenergic, Beta 1 Receptor (Adrb1), ADRB1 (gene 153) (UniProt P08588); assay: NVS_GPCR_hAdrb1: NovaScreen (NVS) G Protein-Coupled Receptor Assay for human Adrenergic, Beta 1 Receptor (Adrb1) (AID 2283258)
# human Adrenergic, Beta 1 Receptor (Adrb1), ADRB1 (gene 153), sequence (P08588 whole entry, looked up): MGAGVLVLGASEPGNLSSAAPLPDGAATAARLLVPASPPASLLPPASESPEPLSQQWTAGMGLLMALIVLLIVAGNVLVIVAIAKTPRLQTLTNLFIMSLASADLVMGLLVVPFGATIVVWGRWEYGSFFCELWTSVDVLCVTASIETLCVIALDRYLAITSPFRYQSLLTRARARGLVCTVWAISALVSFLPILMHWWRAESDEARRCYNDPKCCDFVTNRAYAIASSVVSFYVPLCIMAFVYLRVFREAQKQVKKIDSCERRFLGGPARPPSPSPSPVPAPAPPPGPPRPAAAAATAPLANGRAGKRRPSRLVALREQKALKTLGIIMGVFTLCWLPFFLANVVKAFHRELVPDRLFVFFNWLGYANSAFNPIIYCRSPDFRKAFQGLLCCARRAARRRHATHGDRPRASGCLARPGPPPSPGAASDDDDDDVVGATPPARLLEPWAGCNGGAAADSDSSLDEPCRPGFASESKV
# Outline: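 Membranes/protein extracted from human neuroepithelioma cells, radioligand competition binding read by filtration and scintillation 2 h post-dose. Single 25 uM duplicate screen, then concentration-response follow-up; DMSO as negative control.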
# [15] = target: guinea pig Opioid, Kappa 1 Receptor (OpiateK), OPRK1 (gene 100135587) (UniProt P41144); assay: NVS_GPCR_gOpiateK: NovaScreen (NVS) G Protein-Coupled Receptor Assay for guinea pig Opioid, Kappa 1 Receptor (OpiateK) (AID 2283252);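 also: active means reduced radioligand binding relative to DMSO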
# guinea pig Opioid, Kappa 1 Receptor (OpiateK), OPRK1 (gene 100135587), sequence (P41144 whole entry, looked up): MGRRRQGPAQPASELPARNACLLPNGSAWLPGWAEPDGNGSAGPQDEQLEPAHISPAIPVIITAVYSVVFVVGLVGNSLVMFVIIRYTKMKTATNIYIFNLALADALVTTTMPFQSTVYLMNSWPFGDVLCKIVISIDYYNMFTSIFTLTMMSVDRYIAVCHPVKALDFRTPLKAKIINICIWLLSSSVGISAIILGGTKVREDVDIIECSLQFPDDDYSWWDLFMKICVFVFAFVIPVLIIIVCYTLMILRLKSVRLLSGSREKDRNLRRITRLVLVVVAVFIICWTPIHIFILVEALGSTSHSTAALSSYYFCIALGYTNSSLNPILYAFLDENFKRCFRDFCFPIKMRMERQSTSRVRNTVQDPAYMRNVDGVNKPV
# Outline: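 Radioligand binding to kappa opioid receptor in guinea pig cerebellar membranes, read by filtration and scintillation at 2 h. Compounds first tested in duplicate at 25 uM, then actives in concentration series; signal loss fitted against DMSO.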
# [16] = target: human Serotonin, 5-Hydroxytryptamine Receptor 6 (5HT6), HTR6 (gene 3362) (UniProt P50406); assay: NVS_GPCR_h5HT6: NovaScreen (NVS) G Protein-Coupled Receptor Assay for human Serotonin, 5-Hydroxytryptamine Receptor 6 (5HT6) (AID 2283253)
# Outline: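 Filter scintillation counting of radioligand displacement from HEK293-expressed 5HT6, 1 hour post-dose, with loss of signal relative to DMSO. Single 25 uM duplicates first, with concentration series for confirmation.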
# [17] = target: Adenosine receptor A1 (Bos taurus) (UniProt P28190); assay: NVS_GPCR_bAdoR_NonSelective: NovaScreen (NVS) G Protein-Coupled Receptor Assay for bovine Adenosine Receptor (AdoR), Non-selective Binding (AID 2283244)
# Outline: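 Cell-free binding with membranes from bovine striatum: radioligand displaced by test chemical, read after 1 h by filtration and scintillation. Single-point 25 uM duplicate primary, 50 uM top concentration in follow-up curves, DMSO baseline.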
# [18] = target: guinea pig Leukotriene D4 Receptor (LTD4), CYSLTR1 (gene 100135514) (UniProt Q2NNR5); assay: NVS_GPCR_gLTD4: NovaScreen (NVS) G Protein-Coupled Receptor Assay for guinea pig Leukotriene D4 Receptor (LTD4) (AID 2283248)
# guinea pig Leukotriene D4 Receptor (LTD4), CYSLTR1 (gene 100135514), sequence (Q2NNR5 whole entry, looked up): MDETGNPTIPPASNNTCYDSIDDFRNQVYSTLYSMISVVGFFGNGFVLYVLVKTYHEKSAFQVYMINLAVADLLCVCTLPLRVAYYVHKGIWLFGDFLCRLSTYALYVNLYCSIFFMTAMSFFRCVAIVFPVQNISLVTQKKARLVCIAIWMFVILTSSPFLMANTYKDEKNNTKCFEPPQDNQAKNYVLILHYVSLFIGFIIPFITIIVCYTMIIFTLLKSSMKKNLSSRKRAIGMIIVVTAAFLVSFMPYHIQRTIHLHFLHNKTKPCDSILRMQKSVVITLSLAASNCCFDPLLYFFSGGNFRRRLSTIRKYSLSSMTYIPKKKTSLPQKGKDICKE
# Outline: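 Guinea pig lung membrane preparation; bound radioligand measured by filter scintillation after 1 h, loss of signal versus DMSO marking displacement. Compounds tested at 25 uM in duplicate, hits retested to max 50 uM.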
smiles,measurement,setting,value
Nc1cccc2ccccc12,AC50,[1],13.6 µM (active)
same,AC50,[2],25 µM (active)
Nc1ccc(-c2ccc(N)c(Cl)c2)cc1Cl,AC50,[1],1.64 µM (active)
CN(C)N=O,outcome,[3],inactive
CC(C)(C)CC(C)(C)c1ccc(O)cc1,AC50,[4],34.1 µM (active)
same,outcome,[5],inactive
ClC(Cl)=C(Cl)C(Cl)=C(Cl)Cl,outcome,[1],inactive
N#CCc1ccc(Cl)cc1,AC50,[2],25 µM (active)
CCOC(=O)/C=C(C)/C=C/C[C@@H](C)CCCC(C)C,AC50,[1],31.3 µM (active)
O=[N+]([O-])c1ccc2c3c(cccc13)CC2,AC50,[1],18.9 µM (active)
same,AC50,[2],6.28 µM (active)
CCN1CCC2(CC1)COc1cc3c(cc12)N(C(=O)c1ccc(-c2ccc(-c4nnc(C)o4)cc2C)cc1)CC3,AC50,[1],4.68 µM (active)
same,AC50,[6],9.79 µM (active)
same,AC50,[7],19.5 µM (active)
same,AC50,[2],23.4 µM (active)
same,AC50,[8],10.2 µM (active)
same,AC50,[9],1.79 µM (active)
same,AC50,[10],23.4 µM (active)
same,AC50,[4],23.4 µM (active)
same,AC50,[11],13.9 µM (active)
COS(=O)(=O)c1ccc(C)cc1,outcome,[5],inactive
CCNc1nc(NC(C)(C)C)nc(SC)n1,AC50,[12],17.8 µM (active)
same,AC50,[5],17.4 µM (active)
O=C(Nc1ccc2[nH]ccc2c1)c1cc2cc(F)ccc2n1Cc1cccc(F)c1,outcome,[13],inactive
O=C1C2(Cl)C3(Cl)C4(Cl)C(Cl)(Cl)C5(Cl)C3(Cl)C1(Cl)C5(Cl)C24Cl (stereo not given),outcome,[10],inactive
same,AC50,[4],1.04 µM (active)
same,AC50,[5],0.11 µM (active)
same,AC50,[14],978 nM (active)
Clc1ccc(C2(Cn3cncn3)CC(Br)CO2)c(Cl)c1 (stereo not given),outcome,[1],inactive
same,AC50,[15],11.8 µM (active)
CCC(=O)C(CC(C)N(C)C)(c1ccccc1)c1ccccc1 (stereo not given),AC50,[6],6.89 µM (active)
same,AC50,[7],4.1 µM (active)
same,AC50,[8],5.61 µM (active)
same,AC50,[9],7.94 µM (active)
same,AC50,[10],6.69 µM (active)
same,AC50,[15],1.42 µM (active)
same,AC50,[16],18.1 µM (active)
same,AC50,[4],3.59 µM (active)
same,AC50,[11],16 µM (active)
O=C(O)C(F)(F)C(F)(F)C(F)(F)C(F)(F)C(F)(F)C(F)(F)C(F)(F)C(F)(F)C(F)(F)C(F)(F)F,outcome,[1],inactive
same,outcome,[17],inactive
same,AC50,[3],5.1 µM (active)
same,outcome,[18],inactive
same,outcome,[10],inactive
same,AC50,[4],12.9 µM (active)
same,AC50,[5],2.43 µM (active)
CCOP(=S)(OCC)Oc1nc(Cl)c(Cl)cc1Cl,outcome,[4],inactive
O=S(=O)(c1ccc(Cl)cc1)c1ccc(Cl)cc1,outcome,[2],inactive
CC12CC1(C)C(=O)N(c1cc(Cl)cc(Cl)c1)C2=O (stereo not given),outcome,[1],inactive
same,outcome,[7],inactive
